Sensor-assay potency score (higher = more potent) data for 20 sequences are collected here from the OligoGym collection.
Note: reference of the scale not given here.

In one assay the target is TSEN34. The experiment in a line: pooled miR-30 sensor sort-seq; sequence = guide strand. To be noted: shRNA.
As for TACTGTAGCGCAGCTCGTGGGC, the sensor-assay potency score (higher = more potent) is -0.594.

With TTCTGCTTCTTAGCAGCCTGGC, the sensor-assay potency score (higher = more potent) is -0.77.

As for TAGACTGGACACGCCAGTCCAG, the sensor-assay potency score (higher = more potent) is -1.11.

For the sequence ATCACTGGTCTCATCCTCTTTG, the sensor-assay potency score (higher = more potent) was -0.941.

As for TCTTTAGACTGGACACGCCAGT, the sensor-assay potency score (higher = more potent) is -1.04.

For TTTCTGCTTCTTAGCAGCCTGG, the sensor-assay potency score (higher = more potent) was -1.47.

Turning to TCGGGCATCAGCAGCAGCGGGA, the sensor-assay potency score (higher = more potent) is -1.31.

Take TCTGTAGATACTGTAGCGCAGC: the sensor-assay potency score (higher = more potent) was -0.735.

In the case of TCTAGTTTCTGCTTCTTAGCAG, the sensor-assay potency score (higher = more potent) is 0.419.

The target of another assay is TSPAN3. The assay is described as above. The settings on record: shRNA.
TTGCTGGCAGTCTCTCTGCAGC: the sensor-assay potency score (higher = more potent) was -1.25.

TTGCTCTGTAAACATATCCCAA: the sensor-assay potency score (higher = more potent) is -1.02.

Regarding TTTCTTTGAACCAATCTGTATT, the sensor-assay potency score (higher = more potent) is -1.05.

For the sequence AATTCCACAACAATGCAGCTGT, the sensor-assay potency score (higher = more potent) came to 0.00279.

In the case of TAGGTCTTATACACTTTCTGAA, the sensor-assay potency score (higher = more potent) is -0.69.

The sequence AACCACTACAACAACTTCTGTG gave a sensor-assay potency score (higher = more potent) of 0.151.

Take TTATACACTTTCTGAATGCTGC: the sensor-assay potency score (higher = more potent) is -0.18.

TTTCTTGTAGCTTCTTCACTAC: the sensor-assay potency score (higher = more potent) is -0.264.

In turn, TACACTTTCTGAATGCTGCGAT registered a sensor-assay potency score (higher = more potent) of 1.02.

Take TAAGCAGGATCTCTACTCCTTC: the sensor-assay potency score (higher = more potent) is -0.519.

Consider TTCTGTGACAAAAACCAAGAGC, for which the sensor-assay potency score (higher = more potent) was -0.255.
